One test deals with Plasmodium falciparum. In words: GSK_TCMDC: Inhibition of Plasmodium falciparum 3D7 in whole red blood cells, using parasite LDH activity as an index of growth. Test compounds present at 2uM. The test is classed as functional.
Regarding `COC(=O)c1ccc(Nc2nccc(Nc3ccc(Oc4ccccc4)cc3)n2)cc1.Cl`, the Inhibition – broadly, the relative decrease from the control value, in per cent – was determined as 93%.
Molecule `N#CN1CC[C@H](CS(=O)(=O)c2cccc(Br)c2)C1` had an Inhibition of 88%.
Same read-out and setting: under `FC(F)(F)c1ccc2[nH]c(-c3ccc(-c4ccc(CNCC5CCCO5)cc4)cc3)nc2c1.O=C(O)C(F)(F)F` (configuration not stated) stands 100%.
Same read-out and setting: under `CN1CCC(C(=O)Nc2cccc(-c3ccc(-c4nc5cc(C(F)(F)F)ccc5[nH]4)cc3)c2)CC1` stands 100%.

The test system of the next test is Plasmodium falciparum. In words: GSK_TCMDC: Inhibition of Plasmodium falciparum Dd2 in whole red blood cells, using parasite LDH activity as an index of growth. Test compounds present at 2uM. The test is classed as functional.
Molecule `O=C(O)C(F)(F)F.Oc1ccc(CCCNc2nc(NCc3ccccc3-c3ccccc3)nc(N3CCNCC3)n2)cc1` showed an Inhibition of 48%.
The same measure, in the same setting: under `COc1cc2c(cc1S(=O)(=O)c1ccc(OCc3ccc(Cl)cc3)cc1)CCN(Cc1ccc(NC(C)=O)s1)CC2` stands 0%; under `O=C(NCCCCCN1CCC(c2c[nH]c3ccccc23)CC1)Nc1ccc(I)c(Cl)c1`, 5%.
The same measure, in the same setting: under `CC(C)CN(Cc1c(O)ccc2[nH]c(-c3ccc(F)cc3F)nc12)CC(C)C` stands 92%.
On the same count and under the same terms, under `COc1cc(NC(=O)c2ccc(-c3ccc(C(C)=O)cc3)s2)ccc1OCCN1CCCC1` stands 63%; under `CCCCCCOc1ccc(C(=O)N(Cc2ccccc2)c2c(-c3ccccc3)nc3cc(C)ccn23)cc1`, 96%.
As for `c1ccc(Oc2ccc(Nc3ccnc(Nc4cccc(CNCCCN5CCOCC5)c4)n3)cc2)cc1`, the Inhibition was determined as 50%.
Same read-out and setting: the figure for `CC1(C)C2C=C(CN3CCC(NC(=O)Nc4ccc(Cl)c(Cl)c4)CC3)C1CC2` (configuration not stated) is 33%; for `COc1ccc(NC(=O)[C@H](CC(C)C)Nc2ccnc(NCCc3ccc(F)cc3)n2)cc1.O=C(O)C(F)(F)F` it is 22%; for `Cl.O=C(/C=C/c1ccc(Cl)cc1)Nc1ccc2nc(CN3CCCC3)ccc2c1` it is 30%.
The same measure, in the same setting: the figure for `O=C(Nc1ccc(OC2CCN(Cc3ccccc3)CC2)c(Cl)c1)c1cccs1.O=C(O)C(F)(F)F` is 95%; for `Cc1cc(N2CCN(C3CCCCC3)CC2)nc2cccc(O)c12` it is 37%; for `NCC(NC(=O)c1ccc(-c2c[nH]c3ncccc23)s1)c1ccccc1.O=CO` (configuration not stated) it is 87%.
On the same count and under the same terms, the figure for `Cc1cc(CN2C(=O)C(c3ccccc3)(c3ccccc3)N=C2N)c(C(F)(F)F)o1` is 84%; for `Cc1cccc(C(=O)NC(NC(=S)Nc2ccc([N+](=O)[O-])cc2)C(Cl)(Cl)Cl)c1` (configuration not stated) it is 66%; for `COc1ccc(OC)c(NC(=O)CSc2nc(-c3ccccc3Cl)ns2)c1` it is 32%.
`CN1CCN(CCCN(Cc2ccc(-c3ccc(CNC4CCCC4)cc3)cc2)C(=O)CCC2CCCC2)CC1.O=C(O)C(F)(F)F` had an Inhibition of 96%.
Still for that read-out and setting: the figure for `Cc1ccccc1C1CCN(C2CCC(NC(=O)/C=C/c3ccccc3C(F)(F)F)CC2)CC1` (configuration not stated) is 6%.
Same read-out and setting: under `CC(=O)Nc1ccc(CNC2Cc3ccc(-c4ccc(Cl)c(Cl)c4)cc3C2)cc1` (configuration not stated) stands 7%.
Turning to `CN(C)Cc1cccc(-c2cc3c(-c4cnn(C)c4)c(Cl)cnc3[nH]2)c1`, the Inhibition was 21%.
The same measure, in the same setting: under `Clc1cc(Nc2ccnc3ccc(Br)cc23)ccc1Oc1ccc(Cl)c2ccccc12` stands 86%; under `Cc1cc(-c2ccc(CN3Cc4ccccc4C3)cc2)ccc1S(=O)(=O)NCCN1CCCC1.O=C(O)C(F)(F)F`, 10%; under `CCc1ccc(C2CCN(CCCCNC(=O)c3ccc(-c4ccc(C(F)(F)F)cc4)cc3)CC2)c(OCCO)c1.Cl`, 69%.
Take `O=S(=O)(c1cc(Cl)sc1Cl)N(CCC(O)(C(F)(F)F)C(F)(F)F)Cc1cccc(O)c1`: the Inhibition is 97%.
On the same count and under the same terms, the figure for `N#Cc1c(-c2ccccc2)cn2c1[nH]c(=O)c1ccccc12` is 95%.
The same measure, in the same setting: the figure for `COc1ccc2nccc([C@@H](O)CN3CCC(NCc4nc5c(C#N)cccc5[nH]4)CC3)c2c1.O=C(O)C(=O)O` is 9%; for `O=C(O)C(F)(F)F.Oc1ccc(CCNc2nc(NCCCOc3cccc(CN4CCCCC4)c3Cl)nc(N3CCNCC3)n2)cc1` it is 22%.
Same read-out and setting: the figure for `Oc1ccc2ccccc2c1CNCC1CCCCC1` is 93%; for `O=C(Nc1cccc(OC2CCN(Cc3ccccc3)CC2)c1)Nc1cccc([N+](=O)[O-])c1.O=C(O)C(F)(F)F` it is 48%; for `Cl.O=C(Nc1ccc2c(c1)CCNCC2)c1ccc(-c2ccc(Cl)cc2)cc1` it is 38%.
`COc1ccc2ncc(C#N)c(CCN3CCC(NCc4ccc5c(c4)NC(=O)CO5)CC3)c2c1.Cl` returned an Inhibition of 43%.
Molecule `CCOC(=O)N/N=C/[C@H](CCc1ccccc1)NC(=O)[C@H](CC(C)C)NC(=O)c1cc2cccc(OC)c2o1` came in with an Inhibition of 58%.
`Cc1c2c(nn1-c1ccccc1)C(c1ccccc1)N(c1ccccc1)C2=O` (configuration not stated): the Inhibition was 96%.

The values are drawn from ChEMBL document CHEMBL1157539, “Thousands of chemical starting points for antimalarial lead identification” (Nature, 2010).
